The source of these data is PubChem BioAssay AID1030 (National Center for Advancing Translational Sciences (NCATS), 2008).

About 16,000 (7.3%) of roughly 220,000 compounds were called active. About 25% were inconclusive and are not listed. Shown is part of a subset that was picked to be rich in actives. Values without a mark were called inactive. Calls come from the whole dose curve; as a rule, active = well fitted inhibition curve with a large enough effect (not every such curve was filed as active); inconclusive = small, poorly fitted or top-dose-only effect, or another doubt; inactive = no such curve, though single readings can be large or run the other way.
Potency is the fitted concentration of half-maximal effect.

For the assay, the target named is Aldehyde dehydrogenase 1A1 (Homo sapiens) (UniProt P00352). Put plainly: qHTS Assay for Inhibitors of Aldehyde Dehydrogenase 1 (ALDH1A1).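 For activity, negative = inhibition: plate controls were no enzyme wells and a reference inhibitor.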 The following applies: Purified ALDH1A1, NADH fluorescence, propionaldehyde substrate; series mostly up to 75.3 µM; activity, negative = inhibition: at the top concentration. On the technique in general: In qHTS, concentration-response curves come from the screen itself.
Aldehyde dehydrogenase 1A1 (Homo sapiens), sequence (P00352 whole entry, looked up): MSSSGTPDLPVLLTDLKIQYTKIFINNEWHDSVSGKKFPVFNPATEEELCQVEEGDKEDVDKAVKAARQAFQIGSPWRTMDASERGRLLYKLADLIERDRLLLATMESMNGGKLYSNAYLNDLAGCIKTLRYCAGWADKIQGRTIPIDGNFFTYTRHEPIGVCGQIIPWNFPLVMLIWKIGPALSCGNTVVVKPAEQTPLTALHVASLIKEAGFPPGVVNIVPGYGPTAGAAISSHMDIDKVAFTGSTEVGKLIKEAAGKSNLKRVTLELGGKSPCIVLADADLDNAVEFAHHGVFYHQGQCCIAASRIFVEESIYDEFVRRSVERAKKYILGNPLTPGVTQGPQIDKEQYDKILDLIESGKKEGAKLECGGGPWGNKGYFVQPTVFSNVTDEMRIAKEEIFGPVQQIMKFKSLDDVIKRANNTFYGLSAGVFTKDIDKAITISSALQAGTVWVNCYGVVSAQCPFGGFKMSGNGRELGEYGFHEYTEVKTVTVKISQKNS
Turning to `CCOC(=O)c1ccccc1NC(=S)N1CCC(C(N)=O)CC1`, the “activity, negative = inhibition” value is -8.79%.
Turning to `CNc1nc(Nc2ccc(C)c(Cl)c2)nc(N)c1[N+](=O)[O-]`, the “activity, negative = inhibition” value is 3.68%.
On the same count and under the same terms, to `Cn1c(CCC(=O)OCC(=O)NCc2ccccc2Cl)nc(=O)c2ccccc21` belongs -3.28%; to `COc1ccc(C(=O)Nc2ccc(-n3nncc3C(C)(C)C)cc2)cc1`, -9.59%; to `Cc1c(C(=O)O)nnn1-c1nonc1N`, 3.6%.
The same measure, in the same setting: then `Cc1ccc(-c2nc3c(cnn3-c3ccccc3)c(=O)o2)cc1`, with -7.8%.
Consider `COCCCNC(=O)C1CCC(CNS(=O)(=O)c2ccc(OC)cc2)CC1` (centres undefined), for which the “activity, negative = inhibition” value was -3.23%.
Same read-out and setting: to `COC(=O)CCNc1ccc2c(c1)OCCO2` belongs 1.06%; to `Cc1ccc(SCc2cc(=O)[nH]c(N3CCCCC3)n2)cc1`, 3.1%; to `CN(C)CCCN1C(=O)CSC1c1ccc([N+](=O)[O-])cc1` (centres undefined), 4.08%.
On the same count and under the same terms, to `Cc1ccc(Cn2nnc3c(=O)n(CC(=O)N4CCCCC4)cnc32)cc1` belongs 3.46%; to `Cn1c(=O)[nH]c(=O)c2c1nc(N1CCCCCC1)n2CC(=O)c1ccccc1`, -8.01%.
On to `CC(=O)Nc1ccc(NC(=O)CSc2nnc(COc3ccccc3C)n2CC2CCCO2)cc1` (centres undefined), for which the Potency is 10 µM (active).
As for `CCOc1ccc(-n2c(O)c(/C=N/Nc3nc(C)cc(C)n3)c3ccccc3c2=O)cc1`, the Potency was 5.01 µM (active).
For the molecule `O=C1c2ccccc2C(Nc2ccc3c(c2)OCCO3)N1Cc1ccco1` (centres undefined), the Potency is 7.08 µM (active).
For `CCOc1ccc(N2CC(C(=O)NCCN3C(=O)S/C(=C\c4cccnc4)C3=O)CC2=O)cc1` (centres undefined), the “activity, negative = inhibition” value is -7.75%.
As to `COc1cc2c(cc1OC)CC1(CCCCC1)N=C2`, the “activity, negative = inhibition” value was 7.1%.
On the same count and under the same terms, to `CC(C)(O)C#Cc1ncc(C(F)(F)F)cc1Cl` belongs 8.76%; to `CCOC(=O)C1(Cc2ccccc2C(F)(F)F)CCN(C(=O)c2cc(C)n(C)n2)CC1`, -6.02%; to `O=C(CCc1ccccc1)Nc1nn[nH]n1`, -3.34%.
As to `CCN(CC)CCNC(=O)c1ccc(NC(=O)c2c(F)cccc2Cl)cc1`, the “activity, negative = inhibition” value is -2.52%.
With `CCOC(=O)CSc1nc2c(sc(=S)n2CCc2ccccc2)c(=O)n1Cc1ccco1`, the Potency is 31.6 µM (active).
Turning to `COc1cccc(NC(=O)COC(=O)CCOc2ccccc2OC)c1`, the “activity, negative = inhibition” value was 5.12%.
Still for that read-out and setting: to `Cc1ccc(C)c(OCC(=O)N2CCN(C(=O)c3ccco3)CC2)c1` belongs -5.28%.
The same measure, in the same setting: to `CN1C(=O)CC(N2CCN(c3ccccn3)CC2)C1=O` (centres undefined) belongs -14.7%; to `CC(CNc1ccc([N+](=O)[O-])c2cccnc12)Nc1c([N+](=O)[O-])cc(C(F)(F)F)cc1[N+](=O)[O-]` (centres undefined), -0.123%.
On the same count and under the same terms, then `Cc1cc(/C=N/NC(N)=O)c(C)n1C1CCCCC1`, with -3.75%.
With `Cn1c(=O)c2c(nc(SCCNS(=O)(=O)c3ccccc3)n2C)n(C)c1=O`, the “activity, negative = inhibition” value was -4.35%.
Still for that read-out and setting: then `Cn1cccc1Cc1nnc(SCC(=O)NCCc2ccccc2)n1-c1ccc(F)cc1`, with -0.308%; and `COc1cccc(Cn2c(=O)c(-c3cc(F)cc(F)c3)nc3cnc(OC)nc32)c1`, with -9.66%; and `O=C(/C=C/c1ccc2c(c1)OCCO2)c1ccc(O)cc1`, with 4.61%.
Same read-out and setting: then `CS(=O)(=O)N(CC(=O)N/N=C/c1ccccn1)c1ccc(Oc2ccccc2)cc1`, with -10%.
As to `COCCCNC(=S)NC(=O)c1ccccc1`, the “activity, negative = inhibition” value was -15.6%.
In the case of `O=c1[nH]c(SCc2ccccc2)nnc1-c1ccccc1`, the “activity, negative = inhibition” value is -0.436%.
For `COCCCNCC(=O)Nc1sc(C)c(C)c1C(=O)OC`, the Potency is 11.2 µM (active).
For `Cc1ccc(OC(=O)CCC(=O)Nc2ccc(Br)cc2)cc1`, the “activity, negative = inhibition” value was 11.2%.
For the molecule `CC(C)(C)[C@H]1C=C(C(=O)NCc2ccccc2)O[C@@H](OCc2ccc(CO)cc2)C1`, the “activity, negative = inhibition” value is -0.163%.
For the molecule `CC(CNC(=O)c1ccc(Br)o1)NC(=O)c1ccc(Br)o1` (centres undefined), the Potency is 28.2 µM (active).
Regarding `Cc1c(O)c(Br)c(C)c(O)c1Br` (tested in a mixture with another compound), the Potency was 1.12 µM (active).
Consider `Cc1nc(NC(=O)c2cccc(Cl)c2)sc1-c1csc(Nc2cccc(Cl)c2)n1`, for which the “activity, negative = inhibition” value is -7.1%.
With `CC(C)(C)c1cnnn1-c1ccc([N+](=O)[O-])cc1`, the “activity, negative = inhibition” value is 5.92%.
In the case of `Cc1ccc(-c2noc(CSc3nnc(-c4ccccc4)n3C)n2)cc1`, the “activity, negative = inhibition” value was -1.16%.
In the case of `COc1ccc(C)cc1-n1nnnc1SCc1nc2ccccc2c(=O)[nH]1`, the Potency is 39.8 µM (active).
For `COc1ccc2occ(C(=O)c3ccc(N=C(C)N(C)C)cc3)c2c1`, the “activity, negative = inhibition” value is 12%.
Still for that read-out and setting: to `CC(C)N(Cc1nc(-c2ccc3c(c2)OCO3)no1)CC1CCC(=O)N1` (centres undefined) belongs 2.18%; to `COC(=O)CNC(=O)c1ccccc1F`, 12.2%.
The same measure, in the same setting: to `CCOc1ccc(-n2cnnn2)cc1S(=O)(=O)N1CCC(C)CC1C` (centres undefined) belongs -10.4%.
Still for that read-out and setting: then `COc1ccc(C(=O)NC2CCN(C(=S)Nc3ccccc3)CC2)cc1`, with 8.83%.
Take `N#Cc1c(N)sc2c1CCN(C(=O)OCc1ccccc1)C2`: the Potency is 10 µM (active).
The same measure, in the same setting: then `CC(=O)C1=C(O)C(=O)N(c2cccnc2)C1c1ccc([N+](=O)[O-])cc1` (centres undefined), with 20 µM (active).
For `Oc1ccccc1CNCc1ccccc1O`, the activity, negative = inhibition is -6.72% [at 13.5 µM].
Consider `O=C(c1ccco1)N1CCN(c2cccc(Cl)c2)CC1`, for which the “activity, negative = inhibition” value was -4.35%.
Same read-out and setting: to `COc1cc(OC)cc(C(=O)NCCSCc2ccco2)c1` belongs 5.75%.
Same read-out and setting: to `COc1cc(C2CC(=O)c3cnc(NC(C)=O)nc3C2)cc(OC)c1OC` (centres undefined) belongs -3.5%.
